The whole screen tested about 310,000 compounds, of which about 11,000 (3.5%) were called active. Another 4% or so got no clear call; they are omitted. Shown is part of a subset that was picked to be rich in actives. A structure can be active in one record and inactive in another. Unmarked numbers belong to inactive results. Calls follow the shape of the dose curve; as a rule, active = well fitted inhibition curve with a large enough effect; inconclusive = small, poorly fitted or top-dose-only effect, or another doubt; inactive = no such curve, though single readings can be large or run the other way.
biological target: 4'-phosphopantetheinyl transferase ffp (Bacillus subtilis) (UniProt Q9F4F7); assay: qHTS Assay for Inhibitors of Bacillus subtilis Sfp phosphopantetheinyl transferase (PPTase); conditions: Biochemical Sfp PPTase activity;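 also: the enzyme is Sfp with the accession as filed and its product quenches rhodamine fluorescence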;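 as to largest response in the series, negative = inhibition: 0% = enzyme reaction without inhibitor and -100% = no enzyme wells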
Outline: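 After 15 min at room temperature with compound, 15 nM Sfp received 5 uM rhodamine-CoA plus 12.5 uM BHQ-2-ybbR (50 mM Hepes pH 7.6, 10 mM MgCl2). Rate came from the fluorescence difference over 30 min, ex 525/em 598 nm.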
Potency is read from the fitted curve at half-maximal effect.

SMILES | largest response in the series, negative = inhibition [%] | Potency
CC1=C(C(=O)NC2CC(C)(C)Cc3c2cnn3-c2ccc(C)cc2)OCCO1 (stereo not drawn) | 15.5 | –
CCOc1ccc2nc(Nc3nc4ccc(NC(C)=O)cc4s3)sc2c1 | -21.4 | –
O=C(CN1CCN(c2ccc(O)cc2)CC1)Nc1ccc(-c2ccccc2)cc1 | – | 44.7 µM (active)
CC(C)(C)C1C/C(=C/c2ccco2)C(=O)/C(=C/c2ccco2)C1 (stereo not drawn) | – | 20 µM (active)
CCOc1ccc(CN(C)C(=O)c2ccc(=O)[nH]c2)cc1 | 8.69 | –
O=C(NNS(=O)(=O)c1ccc([N+](=O)[O-])cc1)C1CCCCC1 | 5.3 | –
COc1ccc(-c2nc3ccccc3c(=O)n2CCc2ccc(O)cc2)cc1 | -0.523 | –
COC(=O)NNC1=CC(=O)CC(C)(C)C1 | -3.96 | –
CCNC(=S)Nc1ccc(OC(F)(F)F)cc1 | 14.8 | –
COc1cc(OC)c(C(=S)N2CCCC2)cc1OC | – | 20 µM (active)
COCCn1nnnc1C(c1cc2ccc(OC)cc2[nH]c1=O)N1CCc2ccccc2C1 (stereo not drawn) | – | 12.6 µM (active)
O=C(CSc1ccc(-c2ccc(Br)cc2)nn1)NCC1CCCO1 (stereo not drawn) | 6.34 | –
Nc1nc(NCc2ccccc2)n(-c2ccccc2)n1 | 16.4 | –
CCc1ccccc1N(CC(=O)NCC1CCCO1)C(=O)CCC(=O)Nc1nccs1 (stereo not drawn) | 11.3 | –
O=C(CN1CCN(S(=O)(=O)c2ccc(Cl)s2)CC1)NCc1ccc(Cl)cc1 | – | 56.2 µM (active)
O=C(COc1ccc(S(=O)(=O)Nc2cccc(C(F)(F)F)c2)cc1)N1CCOCC1 | 9.23 | –
CC1(C)CC(=O)C=C(Nc2ccccc2)C1 | 25.1 | –
COc1ccc(S(=O)(=O)N2CCC(C(=O)N3CCCC3)CC2)cc1C | 9.47 | –
Cc1ccc(OCc2nnc(SC3CCc4ccccc4C3=O)n2C)cc1 (stereo not drawn) | – | 25.1 µM (active)
COCn1c(C(O)c2ccccc2)cc2ccccc21 (stereo not drawn) | 9.58 | –
CCN(CC)c1ccc2cc(C(N)=O)/c(=N\NC(=O)c3ccncc3)oc2c1 | -4.99 | –
COc1ccccc1Cc1nc(-c2ccc(C)cc2)no1 | -1.19 | –
O=C(NC1CCCC1)C(=O)c1c[nH]c2ccccc12 | 20.8 | –

SMILES | largest response in the series, negative = inhibition [%] | Potency
S=C(Nc1ccc(Br)cc1)NC1CCN(Cc2ccccc2)CC1 | 5.78 | –
O=C(Cc1ccc(F)cc1)N/N=C/c1ccc2c(c1)OCO2 | 18.6 | –
COc1ccccc1CN1CCN(Cc2cc(OC)c(OC)cc2OC)CC1 | – | 79.4 µM (active)
O=C(C1CCC1)N1CCN(c2ccccc2)CC1 | 17.5 | –
COc1cc2c(cc1OC)CN(CC(=O)Nc1ccc(F)cc1)CC2 | 2.33 | –
COC/C=C/C1=CC2=CC(=O)C(C)(OC(=O)CCC(=O)OC)C(=O)C2=CO1 (stereo not drawn) | -28.3 | 56.2 µM (active)
Cc1ccc(NC(=O)Nc2cccnc2)cc1 | 2.48 | –
O=C(c1cccc(F)c1)N1CCC2(CC1)CCN(c1ccccc1)CC2 | 2.37 | –
C#CC(CCN1CCCCC1)(OC)c1ccccc1 (stereo not drawn) | 23.4 | –
COc1ccc(CCNC(=O)C(=O)NCC2OCCN2S(=O)(=O)c2ccc(OC)c(C)c2)cc1 (stereo not drawn) | 8.83 | –
CC1CCN(C(=S)NC(=O)c2ccccc2Br)CC1 | 14.1 | –
COc1ccc(CNC(=O)CSc2n[nH]c(N)n2)cc1OC | 2.91 | –
CCOC(=O)c1c(C)nn(-c2ncccc2NC(=O)CCC(=O)O)c1C | – | 89.1 µM (active)
CCOc1ccc(-n2c(N)c(C(=O)NCC3CCCO3)sc2=S)cc1 (stereo not drawn) | – | 50.1 µM (active)
O=C(c1ccc[nH]c1=S)N1CCN(S(=O)(=O)c2ccc(Br)cc2Cl)CC1 | – | 79.4 µM (active)
Cc1ccc(N2CC(C(=O)NCCS(=O)(=O)N3CCN(c4ccccc4)CC3)CC2=O)cc1 (stereo not drawn) | 5.68 | –
Cc1ccc(NN=Nc2nc3c([nH]2)c(=O)n(C)c(=O)n3C)cc1 | – | 25.1 µM (active)
COc1ccc(C)cc1NC(=O)CN(C)S(=O)(=O)c1ccc2c(c1)n(C)c(=O)c(=O)n2C | 13.5 | –
O=C(CN1CCCCCC1)Nc1c(Cl)cc(Cl)cc1Cl | 6.16 | –
COc1ccc(NC(=O)CC(NC(C)c2ccccc2)C(=O)O)cc1 (stereo not drawn) | -9.65 | –
CCOC(=O)N1CCN(C(=O)C(=O)Nc2sc3c(c2C#N)CC(C)(C)OC3)CC1 | -14.6 | –
CCn1c(CNC(=O)c2cc(OC)c(OC)c(OC)c2)cc2cc(C)ccc21 | -13.9 | –
CCOC(=O)c1ccc(NC(=O)CNC(=O)c2ccco2)cc1 | 7.8 | –

SMILES | largest response in the series, negative = inhibition [%] | Potency
CCOC(=O)[C@]1(C(/C=C/c2ccco2)NC(=O)OC)CCCC1=O (stereo partly drawn) | -6.29 | –
CCn1c(SCC(=O)Nc2cc(C)c(Cl)cc2OC)nnc1-c1ccco1 | 2.43 | –
Cc1ccc2c(=O)cc(C(=O)NCCc3ccc(S(N)(=O)=O)cc3)oc2c1C | 15.4 | –
NC(=S)c1ccc(C(N)=S)o1 | – | 56.2 µM (active)
C[C@]12CC[C@@H]3C(=CCc4cc(O)ccc43)[C@@H]1CCC2=O | -11.9 | –
COc1ccc(N(C(=O)c2cccnc2)S(=O)(=O)c2ccc3c(c2)n(C)c(=O)n3C)cc1 | 20.5 | –
COc1ccc(NC(=O)CCCN2C(=O)C(c3ccccc3)Oc3cccnc32)cc1 (stereo not drawn) | 1.64 | –
CN1C2CCC1CC(NC(=O)c1ccc([N+](=O)[O-])cc1)C2 (stereo not drawn) | 9.32 | –
COC(=O)c1ccc(N2CCOCC2)c(NC(=O)c2ccc(Br)o2)c1 | 6.59 | –
O=C(O)CCC(=O)N(Cc1ccccc1)Cc1ccccc1 | 17.6 | –
Cc1ccc2c(N)c(C(=O)c3ccccc3)sc2n1 | -25.4 | –
NNc1nnc(NN)c2ccccc12 | – | 89.1 µM (active)
Cc1cc(NC(=O)CCC(=O)N(CC(=O)NCC2CCCO2)c2ccccc2)no1 (stereo not drawn) | -5.59 | –
Cc1noc(NS(=O)(=O)c2ccc(NC(=O)c3oc4ccc(F)cc4c3C)cc2)c1C | 14.6 | –
CN(CCO)S(=O)(=O)c1ccc2c(c1)C(=O)c1cc(S(=O)(=O)N(C)CCO)ccc1-2 | 0.575 | –
CCC(=O)Nc1nc(C)c(C(=O)Nc2cccc(Cl)c2)s1 | 8.26 | –
c1coc(CNc2ncnc3ccccc23)c1 | 8.96 | –
O=C(O)c1ccc(NC(=O)c2ccc(COc3ccc(Cl)cc3)o2)cc1 | 9.95 | –
CC1CCCC(C)N1C(=O)CSc1nnnn1C1CCCC1 (stereo not drawn) | 18.7 | –
CCOCCCNC(=S)Nc1ccc2nc(N3CCN(CC)CC3)cc(C)c2c1 | 10.7 | –
c1ccc(NCc2cccc3ccccc23)nc1 | -7.37 | –
Cn1cnc2c1c(=O)n(Cc1ccccc1C#N)c(=O)n2C | 4.28 | –
Cc1ccccc1/C=C\c1nc(O)c([N+](=O)[O-])c(=O)[nH]1 | 2.6 | –

SMILES | largest response in the series, negative = inhibition [%] | Potency
CC(=O)Oc1c2c(c3c(c1CC=C(C)C)O[C@@]14C(=CC5CC1C(C)(C)OC4(C/C=C(\C)C(=O)O)C5=O)C3=O)OC(C)(CCC=C(C)C)C=C2 (stereo partly drawn) | -62.7 | –
CCC(NC(=O)c1ccccc1NC(=O)c1ccccc1)C(=O)NNC(=O)CSc1nc2ccccc2o1 (stereo not drawn) | -1.67 | –
CC(=O)c1ccc(NC(=O)Nc2ccc([N+](=O)[O-])cc2C)cc1 | 10.3 | –
C=CCn1c(C)cc(C2=NNC(=NCC)SC2)c1C | – | 56.2 µM (active)
CCCCN(C)CCNC(=O)C1CCCN(S(=O)(=O)c2cccc3nsnc23)C1 (stereo not drawn) | 11.4 | –
Nc1cc(N2CCCCCC2)c2nonc2c1[N+](=O)[O-] | 12.7 | –
O=c1ccc2cc(S(=O)(=O)NCCCc3ccccc3)ccc2[nH]1 | 6.03 | –
C/C=C(/C)C(=O)Nc1cccc(C2=NOC3(C2)C[C@@H](C(N)=O)N(C(=O)C2(C)CC2)C3)c1 (stereo partly drawn) | -3.68 | –
Cc1cc(C)cc(OCC(=O)NC(C)c2ccccc2)c1 (stereo not drawn) | -3.71 | –
Oc1ccc(CNc2ccccc2O)cc1 | – | 50.1 µM (active)
CC(NC(=O)Nc1cccc([N+](=O)[O-])c1)c1ccc2c(c1)OCO2 (stereo not drawn) | -3.6 | –
O=C(NCCCn1ccnc1)C1CCCN(S(=O)(=O)c2cc(Cl)ccc2Cl)C1 (stereo not drawn) | 16.2 | –
CC(C)[C@H](NC(=O)N1c2ccccc2NC(=O)[C@@H]1C(C)C)C(=O)N[C@H](C(=O)O)c1ccccc1 | 21 | –
CCc1ccc(NC(=O)Cn2nnc(C(=O)NCc3ccc(OC)cc3)c2N)cc1 | 4.14 | –
Cc1cccnc1NC(=O)CSc1nnc(COc2ccc(C(C)C)cc2)n1C | -2.86 | –
Cc1cc(C)nc(NNC2=CC(=O)CC(C)(C)C2)n1 | – | 22.4 µM (active)
CCOc1ccc(Nc2nc(Cc3nnc(SCC(=O)NC4CCCC4)n3C)cs2)cc1 | – | 89.1 µM (active)
O=S(=O)(Cc1nnnn1-c1ccc(Br)cc1)c1ccc(F)cc1 | 6.04 | –
COc1ccc(CCNC(=O)c2cnc(Cl)c(Cl)c2)cc1 | 9 | –
CCOC(=O)/C(C#N)=C/c1ccc(N2CCCCC2)cc1 | -25.4 | –
COc1cccc(OCC(=O)NNC(=O)c2cnccn2)c1 | -17.6 | –
CSc1ccccc1NC(=O)c1cc(Cl)sc1Cl | 9.55 | –
COc1ccccc1NC(=O)c1ccc(N2CC3CC(C2)c2cccc(=O)n2C3)c(NC(=O)c2cccnc2)c1 (stereo not drawn) | – | 31.6 µM (active)

Source: PubChem BioAssay AID1490 (National Center for Advancing Translational Sciences (NCATS), 2009)
